High-throughput results as filed in PubChem BioAssay.
Only some compounds are listed: those with a hit (about 1.4% of all), similar ones and a draw of the others.
HTT-AS promoter: activates huntingtin-antisense promoter activity. 48,000 tested, 0.24% active. AID 1508624. Potency, µM (series often up to 57.5 µM), for inactives: at the top dose activity change, positive = activation, most hits filed as activators. HEK293 HTT-AS promoter firefly luciferase reporter, 24 h; response scale: percent change from vehicle, -100% = no light; note: potency is the fitted concentration of half-maximal effect; nearly all actives have a fitted effect of over 55% in size
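Luminescence was read after Dual-Glo reagent and a 10 min room-temperature incubation. Values were normalized to vehicle (0% activity) and zero RLU (-100% activity). Reporter HEK293 cells had been exposed to compounds (up to 57.5 uM final) for 24 h.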
GALK inh: inhibits human galactokinase; P51570; recombinant GALK, Kinase-Glo ATP luminescence, 1 h; Potency, µM (series often up to 57.5 µM), without a hit: at the highest dose activity, negative = inhibition, most hits filed as inhibitors; 44,000 tested, under 10 active; AID 1347072;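 note: plate controls were full GALK reaction for no effect and reaction lacking GALK for full effect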
Target sequence (P51570 whole entry, looked up): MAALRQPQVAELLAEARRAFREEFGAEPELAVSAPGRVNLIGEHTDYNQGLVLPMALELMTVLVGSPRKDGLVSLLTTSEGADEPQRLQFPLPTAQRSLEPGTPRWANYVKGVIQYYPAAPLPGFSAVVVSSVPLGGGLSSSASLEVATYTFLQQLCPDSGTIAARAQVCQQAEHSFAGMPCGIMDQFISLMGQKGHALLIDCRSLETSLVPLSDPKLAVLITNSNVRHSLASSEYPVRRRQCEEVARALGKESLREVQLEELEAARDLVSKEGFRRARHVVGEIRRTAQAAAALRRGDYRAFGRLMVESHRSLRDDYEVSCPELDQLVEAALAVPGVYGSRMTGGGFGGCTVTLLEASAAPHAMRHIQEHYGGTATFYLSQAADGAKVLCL
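Compounds were pinned into ATP buffer, then GALK-galactose mix was added (final 5 nM enzyme, 35 uM ATP, 100 uM galactose, pH 8.0). After 1 h at room temperature, Kinase-Glo Plus was added and luminescence read.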
HTT promoter inh: inhibitors of huntingtin promoter activity; 48,000 tested, 0.93% active; Potency, µM (doses to about 57.5 µM), without a hit: at the highest dose activity change, negative = inhibition, hits mostly inhibitors; HEK293 HTT promoter firefly luciferase reporter, 24 h; note: potency is the fitted concentration of half-maximal effect; nearly all actives have a fitted effect of over 50% in size
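Luminescence was read after Dual-Glo reagent and a 10 min room-temperature incubation. Values were normalized to vehicle (0% activity) and zero RLU (-100% activity). Reporter HEK293 cells had been exposed to compounds (up to 57.5 uM final) for 24 h.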
B2AR arrestin ag: agonists recruiting beta-arrestin to human beta2-adrenergic receptor; HTLA Tango cells, beta-arrestin recruitment, luciferase luminescence, 18 h; Potency, µM (top dose mostly 46.1 µM), usual class: activators; 44,000 tested, under 10 active; AID 1347077;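 note: potency is the fitted concentration of half-maximal effect; 0% = DMSO and full agonism = EC100 isoproterenol or metaproterenol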
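Tango cell line, 1% FBS DMEM; cpd titration up to 46 microM; 18 hr, 37 degrees C, 5% CO2. Luciferin/ATP substrate mix added, 15 min RT, luminescence. %Activity, CRC fitting, curve-class categorization.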
GALC G270D up: galactocerebrosidase G270D activity enhancement, cell-based; Potency, µM (top dose mostly 57.5 µM), most hits filed as activators; 145M-Twi-hGALC-G270D cells (Twitcher mouse brain line with human GALC G270D), HMU-beta-Gal fluorescence, 48 h; P54803; 45,000 tested, 0.1% active; note: potency is the fitted concentration of half-maximal effect; 0% is about no effect; nearly all actives have a fitted effect of over 65% in size
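Mutant human GALC (G270D), stably expressed in a Twitcher mouse brain cell line lacking endogenous GALC, is measured in live-treated cells via 6-hexadecanoylamino-4-methylumbelliferyl-β-galactoside hydrolysis (0.1 mM final, pH 5.2) with fluorescent detection.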
TSG101-PTAP inh: blocks PTAP binding to human TSG101, validation; Q99816; Fluorescence polarization, FITC-PTAP peptide/Tsg101, 20 min; Potency, µM (top dose mostly 115 µM), most hits filed as inhibitors; 44,000 tested, under 10 active; AID 1347069; note: potency is the fitted concentration of half-maximal effect; 0% is about no effect
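Steps: Tsg101 binding domain (10 uM final) in HEPES pH 7.5/NaCl/Tween 20/EDTA/TCEP; add compound; add FITC-PTAP peptide (50 nM final); incubate 20 min r.t.; read polarization.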
An asterisk follows results filed as active; i = inactive; u = inconclusive; x = not tested or not shown; ! = a repeat was not active; [ ] = another dose, or the depositor's remark. Calls come from the whole dose curve; as a rule, active = well fitted curve in the direction sought with a large enough effect; inconclusive = small, poorly fitted or top-dose-only effect, or another doubt; inactive = no such curve, though single readings can be large; an effect the other way counts as inactive or inconclusive.

SMILES	HTT-AS promoter	GALK inh	HTT promoter inh	B2AR arrestin ag	GALC G270D up	TSG101-PTAP inh
COC(=O)c1cc(NC(=O)CCc2c(C)nc3cc(-c4ccccc4)nn3c2C)cc(C(=O)OC)c1	-20.3%	8.3%	-25.1%	i	i	i
O=C(CSc1cn(CC(=O)N2CCCCC2)c2ccccc12)NCc1ccccc1Cl	-22.6%	0.0%	-21.2%	i	i	i
Cc1cccc(-c2nc(CN3CCCC(C(=O)NCCc4ccc(Cl)cc4)C3)c(C)o2)c1 (stereo unspecified)	-46.4%	7.9%	31.6µM*	i	i	i
CCCCN(CC)C(=O)C1CCCN(c2ncnc3onc(C)c23)C1 (stereo unspecified)	-26.4%	-1.4%	u	i	i	i
COc1ccc(Cl)cc1NC(=O)CSC1=Nc2ccccc2C2=NC(CCC(=O)NCc3ccco3)C(=O)N12 (stereo unspecified)	-15.9%	-8.5%	-10.9%	i	i	i
COc1cc(NC(=O)CCc2c(C)nc3cc(-c4ccccc4)nn3c2C)cc(OC)c1OC	-69.4%	10.2%	3.98µM*	i	i	i
CCOC(=O)Cn1c(=O)oc2cc(S(=O)(=O)N3CCN(c4ccccc4F)CC3)ccc21	-32.6%	-2.0%	u	i	i	i
CCN(CC)c1ccc(NC(=O)CN2CCN(S(=O)(=O)c3ccc(C(C)C)cc3)CC2)cc1	-35.5%	u	u	i	i	i
COc1ccc(/C=C/c2nc(C#N)c(N3CCN(c4ccccc4)CC3)o2)cc1OC	-13.0%	0.0%	-8.8%	i	u	i
COc1cc(C)c(S(=O)(=O)Nc2cccc(-c3ccc(N4CCCC4)nn3)c2)cc1C	x	1.0%	x	i	x	i
CCOc1ccc(-c2nnc(SCC(=O)Oc3ccccc3)o2)cc1	-89.5%	2.8%	2.82µM*	i	i	i
COc1ccccc1CNS(=O)(=O)c1ccc(N2CCCCS2(=O)=O)cc1	-9.3%	1.6%	u	i	i	i
COc1cc(OC)cc(-c2cc3nc(C)c(CCC(=O)Nc4ccc(F)c(Cl)c4)c(C)n3n2)c1	-82.6%	0.7%	1.58µM*	i	i	i
Cc1ccc(NCc2cccn2-c2nnc(N3CCCCCC3)s2)cc1	-61.7%	-2.4%	7.94µM*	i	i	i
COc1cccc(/C=C/c2nc(C#N)c(N(C)Cc3ccccc3)o2)c1	-16.3%	2.7%	-13.0%	i	25.1µM*	i
CC(C)COc1ccc(C(=O)N2CCN(CCc3ccncc3)CC2)cc1	-35.3%	1.4%	u	i	i	i
COc1ccc(OCC(O)Cn2c(NCCO)nc3c2c(=O)n(C)c(=O)n3C)cc1 (stereo unspecified)	-67.4%	0.8%	14.1µM*	i	i	i
Cc1cccc(NC(=O)CC2Nc3cccc4cccc(c34)NC2=O)c1 (stereo unspecified)	-19.9%	4.1%	-9.2%	i	i	i
COc1cccc(CNc2ncnc3onc(C)c23)c1	-58.0%	2.8%	u	i	i	i
O=c1cc(-c2ccccc2)oc2cc(O)cc(O)c12	24.3µM*	x	43.0%	x	x	x
CC(C)CC(=O)Nc1cccc(-c2cn3cccnc3n2)c1	15.8µM*	2.1%	77.6%	i	i	i
CSc1ccc(CCNc2ncnc3onc(C)c23)cc1	-79.2%	1.2%	1µM*	i	i	i
CCCc1ccc(C2Sc3ccccc3NC3=C2C(=O)c2ccccc23)cc1 (stereo unspecified)	-53.5%	-9.7%	31.6µM*	i	i	i
CC(=O)N1CCCc2cc(S(=O)(=O)N3CCC(C(=O)Nc4c(C)cccc4C)CC3)ccc21	-47.0%	0.3%	20µM*	i	i	i
Cc1cccc(-c2nnc(SCC(=O)N3CCCCC3)o2)c1	u	4.3%	71.3%	i	i	i
SMILES	HTT-AS promoter	GALK inh	HTT promoter inh	B2AR arrestin ag	GALC G270D up	TSG101-PTAP inh
CCOc1ccccc1NC(=O)CN1C(=O)COc2ccc(S(=O)(=O)Nc3ccccc3)cc21	-21.5%	4.6%	-13.7%	i	i	i
COc1cccc(-c2nc3c(C#N)c[nH]n3c2NC2CCC(C)CC2)c1 (stereo unspecified)	15.1%	1.4%	-2.3%	i	i	i
COc1cccc(/C=C/c2nc(C#N)c(N3CCC(C(N)=O)CC3)o2)c1	-11.0%	-4.0%	-1.1%	i	25.1µM*	i
CC(Sc1ncc(S(=O)(=O)c2ccc(C(C)C)cc2)c(N)n1)C(=O)Nc1ccccc1 (stereo unspecified)	-46.6%	1.7%	31.6µM*	i	i	i
CCCCN(C)C(=O)C1CCCN(c2ncnc3onc(C)c23)C1 (stereo unspecified)	-45.3%	2.9%	1.78µM*	i	i	i
CCOc1ccc(CCNc2ncnc3onc(-c4ccc(Cl)cc4)c23)cc1	-67.6%	-0.6%	14.1µM*	i	i	i
CCCC(=O)Nc1cccc(-c2cn3cccnc3n2)c1	35.1%	-0.2%	31.4%	i	i	i
COc1ccc(N2CCN(C(=O)CCc3c(C)nc4cc(-c5ccc(Cl)cc5)nn4c3C)CC2)cc1	-78.1%	7.2%	0.316µM*	i	i	i
Cc1nc(-c2ccc(OCC(C)C)c(C#N)c2)sc1C(=O)O	-81.4%	x	5.01µM*!	x	i	x
Cc1nn(-c2ccc(F)cc2)c(-n2cccc2)c1C(=O)N1CCN(c2ccc(F)cc2)CC1	-34.2%	0.7%	28.2µM*	i	i	i
CCCn1c2ccccc2c2cnn(CC(=O)NCCc3ccc(OC)cc3OC)c(=O)c21	-12.9%	-10.2%	-10.0%	i	i	i
Cc1ccc(CCNc2ncnc3onc(-c4ccc(Cl)cc4)c23)cc1	-21.8%	0.3%	u	i	i	i
COc1ccc(NC(=O)CCc2c(C)nc3cc(-c4cccc(F)c4)nn3c2C)cc1Cl	-66.0%	1.1%	2.24µM*	i	i	i
COc1ccccc1N1CCN(C(=O)C2CCCN(S(=O)(=O)c3ccc4c(c3)CCCN4C(C)=O)C2)CC1 (stereo unspecified)	-27.7%	2.7%	u	i	i	i
COc1ccc(NC(=O)CSc2nc(-c3ccco3)cc(C(F)(F)F)n2)cc1OC	-91.5%	4.0%	2.24µM*	i	i	i
CCc1ccccc1NC(=O)CSc1ncc(S(=O)(=O)c2ccc(C(C)C)cc2)c(N)n1	-43.3%	-1.5%	u	i	i	i
Cc1cccc(-c2nnc(SCCC(=O)O)o2)c1	-91.0%	2.9%	0.251µM*	i	i	i
